For the assay, the system named is VDR homodimer (NR concentration 270 nM). Nature of the assay: PBM binding z-score (relative to random genomic background probes); higher = stronger binding; sequences stand for … in GC…GCGATTGACAGCGTAGAATGAAGG
Put shortly:
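Binding z-scores take random background probes as their reference. They come from custom Agilent 4×180K protein-binding microarrays incubated 1 h with ligand-free nuclear receptor dimers, with antibodies against each partner (one per run) detecting binding. Scanned fluorescence was regression-normalized.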
Sequence TCTCGGAGAACACGAAAGGTCAGAGCTCGACATC had a PBM binding z-score of 0.319.

As to CCTCGGAGGACAACAGGACGTCAGAGCTGCCAGA, the PBM binding z-score was -0.354.

In the case of ACTCGGAGGACATAGGTCAGAGCTACGCCAGTGA, the PBM binding z-score stood at 0.202.

Turning to TCTGCTAGTTCAACGATGGTCAGCTAATCTGCTA, the PBM binding z-score turned out to be 0.129.

For GCTCGGAGGAGAAGGTCAGAGCTTTGTCCGTAGA, the PBM binding z-score is -0.592.

In the case of TCAGACACGTGAAGGTAACTCAGGTACGCAGTCG, the PBM binding z-score was 0.218.

Sequence CTTCCAAGGTCAAAGGTCAGTGAAGAGATGACGG gave a PBM binding z-score of 3.67.

Sequence AGAACGCGGGCAATGAGTTGATAGCACGGGTGGC yielded a PBM binding z-score of 0.678.

In the case of AATACAGGGACACTAGGCCAGAGTAGGTACGAAT, the PBM binding z-score was 0.347.

On to ATCGAAAGGTCGACGAGGTGAGTATCCACCGTTT, for which the PBM binding z-score is 0.828.

With AGAATGAGGATACCAAAGATCAGGGAAACGCTTG, the PBM binding z-score was -0.61.

With CCTTACGGGCCACTGACAGGTTATAGCATTTGGA, the PBM binding z-score was -0.034.

Sequence CCTCGGAGGACAACACGAGGTCAGAGCTGCCAGA gave a PBM binding z-score of 1.85.

Sequence CGAACTAGGGCAGAACAGGACAGTGAAGGATGAT gave a PBM binding z-score of -0.0975.

The sequence ATCTCTAGGTAAAGATAGTTCATTGAATGCAAAT yielded a PBM binding z-score of 1.98.

As to CATACAGGGTCAGCTAAGCCAGAGTAGGGACGGC, the PBM binding z-score was determined as 1.04.

As to GCTATTCGTTGAAAGGGCAACCGAATGATTCTCG, the PBM binding z-score was -0.329.

With CAAACTAGGTCACCGGAAGCTCAAAGTCCGCATG, the PBM binding z-score is 0.814.

For ATCGTAAGGTCGACGAGGTGAGTATACACCGTTT, the PBM binding z-score worked out at 1.63.

TGAATGAGGTTATAATATCAGGGAACGTTGCAAA gave a PBM binding z-score of 0.545.

Sequence CCTACTGGGCCATCAGGTCCTTGATATCAACGTT came in with a PBM binding z-score of 0.000123.

In turn, TCTATTAGTTGATTGGGGCAACCGAAACAGCGGA had a PBM binding z-score of 0.77.

In turn, ATCACTAGGTAAAGATAGTTCAGTGAATGCAAAT registered a PBM binding z-score of 0.49.

CCGAGTAGGTAATGGGGCATTCAGGCAACGGTGA yielded a PBM binding z-score of -0.22.

TCATATAGGTTAACAGGTGAAAGTCCGTAAGTTA gave a PBM binding z-score of 0.443.

TTACCAAGGTGAAAGTTCGTTGATGCACGCCTTG: the PBM binding z-score amounted to 2.05.

In turn, CCTCAAAGTTCAACTAAGGTAACGTAAAGCACGC displayed a PBM binding z-score of 4.44.

Sequence GAGACAGGGTCAGCTAGAGGCCAGAGTATGGAAA displayed a PBM binding z-score of 0.581.

The sequence ATATGTAGGTTATCGGGGCATTCAGTTTGCGCAT gave a PBM binding z-score of 2.14.

Turning to CCTACTGGGCCATCAGGTTATTGATATCAACGTT, the PBM binding z-score was -0.275.

Sequence ATATGTAGGTTAGATCCGGGTCATTCAGGCTATG yielded a PBM binding z-score of 1.71.

For AGTCAAGGTTCAGGACGAGGTAACGTAAAGCACG, the PBM binding z-score amounted to 2.25.

TCATATAGGTAAAAGGTGAAAGACGGTGTGGTAA: the PBM binding z-score was 0.152.

AGAACGAGGGCACGCTGAGTTAATAGCAGAGTAG yielded a PBM binding z-score of 1.08.

With GCAGACAGGTGAAACGCAGGTATCTCAGGGTGGC, the PBM binding z-score is -0.528.

The sequence ACTAGCAGGCCAAGGGACACTCAAGATTAGTCCG yielded a PBM binding z-score of -0.433.

ACTATGAGTTGAGACGAGGGCAACCGATAGGTTG showed a PBM binding z-score of 0.979.

In turn, GGAACGAGGGCATTCGGGTTGATAGCATGGCGAT returned a PBM binding z-score of 4.11.

TTACCACGGTGAAAGGTCGTTGATGCACGCCTTG: the PBM binding z-score came to 1.53.

As for GCTATTAGTTGAACGGGCAACCGAATGATTCTCG, the PBM binding z-score was -0.439.
